Reference: the supplement of paper PMC10515830
Structures can show the parent of a compound that is named as a salt.

Columns and labels:
Conditions in all cases: 10 µM; exposure time 6 h
[1] = test system: Danio rerio larvae (5 dpf); assay: difference in excitability vs DMSO (percentage points); higher = more excitable than DMSO
Procedure, shortened: (§1)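 Wild-type zebrafish larvae at 5 dpf were kept in 96-well plates and exposed for 6 h to 100 µL egg water holding library compound at a final concentration of 10 µM. From 3 h into exposure, the plates were held at 28.5 ℃ and photographed every 6 s through a 3-h programme of moving lines and 100 ms, 400Hz tones. Each behaviour was scored by Z-LaP Tracker, a DeepLabCut model, and averaged over 48 larvae per compound. Every value gives the compound mean minus the vehicle control mean, in percentage points.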

[2] = test system: Danio rerio larvae (5 dpf); assay: difference in startle response vs DMSO (percentage points); higher = stronger startle than DMSO
Procedure, shortened: as §1

[3] = test system: Danio rerio larvae (5 dpf); assay: difference in activity during first hour vs DMSO (percentage points); higher = more activity than DMSO
Procedure, shortened: as §1

[4] = test system: Danio rerio larvae (5 dpf); assay: difference in habituation to acoustic stimuli vs DMSO (percentage points); higher = more habituation than DMSO
Procedure, shortened: as §1

[5] = test system: Danio rerio larvae (5 dpf); assay: difference in combined optomotor response to red, green and blue moving lines vs DMSO (percentage points); higher = stronger optomotor response than DMSO
Procedure, shortened: as §1

SMILES	difference in excitability [1]	difference in startle response [2]	difference in activity during first hour [3]	difference in habituation to acoustic stimuli [4]	difference [5]
O=C1CN(/N=C/c2ccc([N+](=O)[O-])o2)C(=O)N1 [Nitrofurantoin]	9.88	-2.07	8.16	4.03	8.98
COC(=O)[C@@H]1CC2=CC(=O)CC[C@]2(C)[C@@]23O[C@@H]2C[C@@]2(C)[C@@H](CC[C@@]24CCC(=O)O4)[C@H]13 [Eplerenone]	2.31	-5.25	4.97	4.87	4.83
CC1=C(/C=C/C(C)=C/C=C/C(C)=C/C(=O)O)C(C)(C)CCC1 [all-trans Retinoic Acid]	7.11	-8.47	-4.15	-13.5	6.48
CCC(C)n1ncn(-c2ccc(N3CCN(c4ccc(OCC5COC(Cn6cncn6)(c6ccc(Cl)cc6Cl)O5)cc4)CC3)cc2)c1=O (stereo not given) [Itraconazole]	15.4	-0.629	-2.15	-5.43	4.73
C[C@H](Nc1ncnc2nc[nH]c12)c1cc2cccc(Cl)c2c(=O)n1-c1ccccc1	-1.93	2.84	12.8	2.7	8.44
O=c1[nH]cc(F)c(=O)[nH]1 [5-Fluorouracil]	4.49	-1.7	-1.12	0.939	0.269
CCCCc1oc2ccc(NS(C)(=O)=O)cc2c1C(=O)c1ccc(OCCCN(CCCC)CCCC)cc1 [Dronedarone (hydrochloride)]	7.9	-9.8	11.1	-12.7	-11.9
Nc1nc(=O)c2nc(CNc3ccc(C(=O)N[C@@H](CCC(=O)O)C(=O)O)cc3)cnc2[nH]1 [Folic Acid]	7.04	-0.204	15.5	2.6	6.5
CC(=O)OCC(=O)[C@@]1(O)CC[C@H]2[C@@H]3CCC4=CC(=O)CC[C@]4(C)[C@H]3C(=O)C[C@@]21C [Cortisone Acetate]	2.07	-1.29	1.26	3.11	-0.38
COC(=O)[C@H]1[C@H]2C[C@@H]3c4[nH]c5cc(OC)ccc5c4CCN3C[C@H]2C[C@@H](OC(=O)c2cc(OC)c(OC)c(OC)c2)[C@@H]1OC [Reserpine]	24.6	-7.69	9.27	-7.61	-10.4
COc1ccc2c(c1)c(CC(=O)O)c(C)n2C(=O)c1ccc(Cl)cc1 [Indomethacin]	-1.03	1.79	2.47	6.54	1.47
C=CC1=C(C(=O)O)N2C(=O)[C@@H](NC(=O)/C(=N\OCC(=O)O)c3csc(N)n3)[C@H]2SC1 [Cefixime]	-0.725	-0.605	11.6	8.39	10.8
OCCN(CCO)c1nc(N2CCCCC2)c2nc(N(CCO)CCO)nc(N3CCCCC3)c2n1 [Dipyridamole]	1.25	3.31	10.2	-3.82	6.89
O=C(O)CSc1nnc(Br)n1-c1ccc(C2CC2)c2ccccc12 [Lesinurad]	1.61	2.63	12.5	-0.00375	2.41
COc1c(N2CCNC(C)C2)c(F)cc2c(=O)c(C(=O)O)cn(C3CC3)c12 (stereo not given) [Gatifloxacin]	15	-3.53	-1.17	2.86	2.83
CCCc1nc(C)c2c(=O)nc(-c3cc(S(=O)(=O)N4CCN(CC)CC4)ccc3OCC)[nH]n12 [Vardenafil (hydrochloride hydrate)]	4.29	1.36	0.203	5.85	12.9
CC(C)(C(=O)c1cccnc1)c1cccnc1 [Metyrapone]	1.48	5.62	-0.661	1.75	4.5
CC(C)Nc1cccnc1N1CCN(C(=O)c2cc3cc(NS(C)(=O)=O)ccc3[nH]2)CC1 [Delavirdine (mesylate)]	-2.46	-1.52	-9.21	7.6	-2.16
CCCCCCCCCC(=O)N[C@@H](Cc1c[nH]c2ccccc12)C(=O)N[C@H](CC(N)=O)C(=O)N[C@@H](CC(=O)O)C(=O)N[C@@H]1C(=O)NCC(=O)N[C@@H](CCCN)C(=O)N[C@@H](CC(=O)O)C(=O)N[C@H](C)C(=O)N[C@@H](CC(=O)O)C(=O)NCC(=O)N[C@H](CO)C(=O)N[C@@H]([C@H](C)CC(=O)O)C(=O)N[C@@H](CC(=O)c2ccccc2N)C(=O)O[C@@H]1C [Daptomycin]	12	1.46	7.99	-6.5	6.83
CCN(CCO)CCCC(C)Nc1ccnc2cc(Cl)ccc12 (stereo not given) [Hydroxychloroquine (sulfate)]	10.2	0.589	-2.91	4.81	-3.68
CCc1cc(C(N)=S)ccn1 [Ethionamide]	-2.77	-1	-3.96	0.506	2.57
COc1ccc2cc(C(C)C(=O)O)ccc2c1 (single isomer, unassigned; (+)) [(+)-Naproxen]	3.24	2.79	-2.88	2.25	-3.32
COc1ccc(C(=O)CC(=O)c2ccc(C(C)(C)C)cc2)cc1 [Avobenzone]	3.84	-2.54	-6.34	4.35	-2.39
CC(C)C[C@H](NC(=O)CNC(=O)c1cc(Cl)ccc1Cl)B1OC(=O)C(CC(=O)O)(CC(=O)O)O1	-1.67	1.83	2.45	4.21	5.88

SMILES	difference in excitability [1]	difference in startle response [2]	difference in activity during first hour [3]	difference in habituation to acoustic stimuli [4]	difference [5]
CCC(=O)NC[C@@H]1C[C@H]1c1cccc2c1CCO2 [Tasimelteon]	25	6.9	-17.9	-3.17	11.5
CCOC(=O)O[C@]1(C(=O)COC(=O)CC)CC[C@H]2[C@@H]3CCC4=CC(=O)C=C[C@]4(C)[C@H]3[C@@H](O)C[C@@]21C [Prednicarbate]	10.3	3.6	-2.36	-0.38	-0.877
CO/N=C1\C[C@]2(C[C@@H]3C[C@@H](C/C=C(\C)C[C@@H](C)/C=C/C=C4\CO[C@@H]5[C@H](O)C(C)=C[C@@H](C(=O)O3)[C@]45O)O2)O[C@H](/C(C)=C/C(C)C)[C@H]1C [Moxidectin]	8.4	-9.21	-23	-11.5	-17
CN(C)CCc1c[nH]c2ccc(C[C@H]3COC(=O)N3)cc12 [Zolmitriptan]	-7.59	9.39	-0.487	4.76	10.3
Oc1c(Cl)cc(Cl)c(Cl)c1Cc1c(O)c(Cl)cc(Cl)c1Cl [Hexachlorophene]	8.13	-9.45	-18.6	-9.66	-15.6
CCCCCCCN(CC)CCCC(O)c1ccc(NS(C)(=O)=O)cc1 (racemic) [(±)-Ibutilide (hemifumarate)]	17.7	1.14	-7.19	6.3	-6.18
CN(C)CC/C=C1/c2ccccc2COc2ccc(CC(=O)O)cc21 [Olopatadine (hydrochloride)]	2.11	-1.34	-6.94	3.84	2.97
COc1cc([C@@H]2c3cc4c(cc3[C@@H](O[C@@H]3O[C@@H]5CO[C@@H](C)O[C@H]5[C@H](O)[C@H]3O)[C@H]3COC(=O)[C@H]23)OCO4)cc(OC)c1O [Etoposide]	-3.42	2.1	-5.75	2.55	-5.33
CC(=O)OCC[N+](C)(C)C [Acetylcholine (chloride)]	5.65	0.34	-8.36	2.23	-4.37
CCNC(=O)[C@@H]1CCCN1C(=O)[C@H](CCCNC(=N)N)NC(=O)[C@H](CC(C)C)NC(=O)[C@@H](CC(C)C)NC(=O)[C@H](Cc1ccc(O)cc1)NC(=O)[C@H](CO)NC(=O)[C@H](Cc1c[nH]c2ccccc12)NC(=O)[C@H](Cc1c[nH]cn1)NC(=O)[C@@H]1CCC(=O)N1 [Leuprorelin (acetate)]	16.2	-0.397	-3.87	1.37	4.92
Nc1cc(N2CCCCC2)nc(N)[n+]1[O-] [Minoxidil]	2.04	3.09	-1.78	-5.41	-0.063
c1ccc2c(CC3=NCCN3)cccc2c1 [Naphazoline (hydrochloride)]	10.4	-5.95	0.867	-2.18	-3.73
CCCCCOc1ccc(-c2cc(-c3ccc(C(=O)N[C@H]4C[C@@H](O)[C@@H](O)NC(=O)[C@@H]5[C@@H](O)[C@@H](C)CN5C(=O)[C@H]([C@H](O)CC(N)=O)NC(=O)[C@H]([C@H](O)[C@@H](O)c5ccc(O)c(OS(=O)(=O)O)c5)NC(=O)[C@@H]5C[C@@H](O)CN5C(=O)[C@H]([C@@H](C)O)NC4=O)cc3)no2)cc1 [Micafungin (sodium salt)]	-4.69	-8.33	19.8	-1.44	-1.06
CCOc1ccc2ccccc2c1C(=O)N[C@@H]1C(=O)N2[C@@H]1SC(C)(C)[C@@H]2C(=O)O [Nafcillin (sodium salt hydrate)]	3.99	-0.0381	19.4	-2.07	5.58
CCCSc1ccc2[nH]c(NC(=O)OC)nc2c1 [Albendazole]	17.3	4.02	4.4	0.0113	3
Nc1ncn([C@H]2C[C@H](O)[C@@H](CO)O2)c(=O)n1 [Decitabine]	-2.79	-4.56	-0.853	0.137	4.38
NC(=O)C(c1ccccc1)(c1ccccc1)[C@@H]1CCN(CCc2ccc3c(c2)CCO3)C1 [Darifenacin (hydrobromide)]	15.5	-9.95	-4.6	-3.27	-6.74
CCN(CC)C(=S)SSC(=S)N(CC)CC [Disulfiram]	12.2	-15.9	38.4	-13	-9.71
NC(=O)Cc1cccc(C(=O)c2ccccc2)c1N [Nepafenac]	9.24	1.72	-6.03	4.01	-4.77
CNCCC(Oc1ccc(C(F)(F)F)cc1)c1ccccc1 (stereo not given) [Fluoxetine (hydrochloride)]	2.79	-8.12	-19.3	-5.89	-6.12
CCCSc1nc(N[C@@H]2C[C@H]2c2ccc(F)c(F)c2)c2nnn([C@@H]3C[C@H](OCCO)[C@@H](O)[C@H]3O)c2n1 [Ticagrelor]	4.33	1.19	2.64	1.79	9.27
CC(COc1ccccc1)N(CCCl)Cc1ccccc1 (stereo not given) [Phenoxybenzamine (hydrochloride)]	4.28	2.85	18.5	-1.54	2.87
CCCCCOC(=O)Nc1nc(=O)n([C@@H]2O[C@H](C)[C@@H](O)[C@H]2O)cc1F [Capecitabine]	-2.56	-2.24	-0.876	-0.579	-1.26
